Activity calls are given as the source filed them.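 The calls were made as follows: active = ATP signal drop in HepG2 cells with fitted half-maximal concentration at most twice the top tested dose; inconclusive = flat curve losing 30 to 70% signal, or poor fit; inactive = the rest.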
Assay: viability loss in HepG2 liver cells – cell-based, luminescence, dry powder, set 9, cytotoxicity control, dose response (AID 743358)
Conditions: ATP luminescence, 72 h; series mostly up to 26 µM

SMILES	outcome
CC(=O)c1ccc(N2CCN(C(=O)c3ccccc3Cl)CC2)cc1	inactive
COc1ccccc1C(=O)N1CCN(c2ccc(C(C)=O)cc2)CC1	inactive
CC(=O)c1ccc(N2CC3(CN(C(=O)c4ccc5c(c4)OCO5)C3)C2)cc1	inactive
CC(=O)c1ccc(N2CCN(C(=O)c3ccccc3F)CC2)cc1	inactive
CN1c2ccc(-c3cccc(F)c3)cc2[C@H]2[C@H](CCN2C(=O)Cc2ccccc2)[C@H]1CO	inactive
CCC(=O)N1CC[C@@H]2[C@@H](CO)N(C)c3ccc(-c4ccc(F)cc4)cc3[C@@H]21	inactive
CCCCCCCC(=O)N1CC[C@@H]2[C@@H](CO)N(C)c3ccc(-c4cccc(F)c4)cc3[C@@H]21	inactive
COc1ccccc1NC(=O)N1CC[C@@H]2[C@@H](CO)N(C)c3ccc(-c4ccc(F)cc4)cc3[C@@H]21	inactive
CN1c2ccc(-c3ccc(F)cc3)cc2[C@H]2[C@H](CCN2C(=O)Cc2cccnc2)[C@H]1CO	inactive
CC(C)NC(=O)N1CC[C@@H]2[C@@H](CO)N(C)c3ccc(-c4ccc(F)cc4)cc3[C@@H]21	inactive
COc1ccccc1NC(=O)N1CC[C@@H]2[C@@H](CO)N(C)c3ccc(-c4cccc(F)c4)cc3[C@@H]21	inactive
CN1c2ccc(-c3cccc(F)c3)cc2[C@H]2[C@H](CCN2C(=O)Cc2cccnc2)[C@H]1CO	inactive
CNS(=O)(=O)c1ccc(N2CCN(C(=O)c3ccc4c(c3)OCO4)CC2)cc1	inactive
COc1ccc(NC(=O)N2CC[C@@H]3[C@@H](CO)N(C)c4ccc(-c5ccc(F)cc5)cc4[C@@H]32)cc1	inactive
CN1c2ccc(-c3cccc(F)c3)cc2[C@H]2[C@H](CCN2C(=O)CCCCCCC(=O)O)[C@H]1CO	inactive
CN1c2ccc(-c3cccc(F)c3)cc2[C@@H]2[C@@H](CCN2C(=O)c2ccc3c(c2)OCO3)[C@H]1CO	inactive
CN1c2ccc(-c3ccc(F)cc3)cc2[C@H]2[C@H](CCN2C(=O)Nc2cc(F)ccc2F)[C@H]1CO	inactive
